An excerpt weighted towards active compounds, which were near 19% of everything screened.
Chronic BCR inh = inhibitors of chronic active B-cell receptor signaling; ABC-DLBCL IkBa-CBG/CBR reporter, luminescence ratio, 4 h; Potency, µM (series often up to 46.1 µM), actives largely listed as inhibitors; actives 0.05% (n = 340,000); AID 493014; active = well fitted inhibition curve with a large enough effect in the signal ratio, with a control signal flat, not every such curve was filed as active; inconclusive = small, poorly fitted or top-dose-only effect, or effect the other way, or a change in a side signal; the % refers to the signal ratio
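TMD8 ABC-DLBCL cells carrying doxycycline-inducible green luciferase fused to IkappaBalpha plus unfused red luciferase were exposed to compounds (up to 46 uM) for 4 hrs at 37C. Activity came from the overlap-corrected green/red luminescence ratio.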
TDP1 cell noCPT = qHTS for Inhibitors of human tyrosyl-DNA phosphodiesterase 1 (TDP1): qHTS in cells in absence of CPT; DT40 Tdp1-/- hTDP1 cells, no CPT, ATP luminescence, 48 h; actives 15% (n = 420,000); Potency, µM (series often up to 46.2 µM), hits mostly inhibitors; also: nearly all actives have a fitted effect of over 55% in size
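No-CPT arm: Tdp1-/-;hTDP1 DT40 cells (400/well) plus compounds, incubated ≥48 hr at 37 °C. Readout CellTiter-Glo luminescence.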
MCF10A rerep = inducers of DNA re-replication in MCF 10A breast cells | Potency, µM (titrated, usually from 46.1 µM), usual class: activators | MCF 10A DNA re-replication, Hoechst nuclear intensity, 48 h | actives 2.9% (n = 350,000); also: nearly all actives have a fitted effect of over 50% in size
SW480 rerep = inducers of DNA re-replication in SW480 colon cancer cells; SW480 DNA re-replication, Hoechst DNA content imaging, 48 h; Potency, µM (highest dose often 46.1 µM), actives largely listed as activators; actives 1.8% (n = 340,000); AID 624297; also: nearly all actives have a fitted effect of over 55% in size
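Readout is total intensity of Hoechst-stained nuclei, excited at 405 nm and collected at 500-530 nm. Compound treatment lasted 48 hr at 37 C in 5% CO2 before staining.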
DT40 TDP1 CPT = growth inhibition of DT40 Tdp1-/-;hTDP1 cells with camptothecin (screen for TDP1 inhibitors); chicken DT40 Tdp1-/-;hTDP1 cells + 20 nM CPT, ATP luminescence, 48 h; Potency, µM (series often up to 46.2 µM), actives largely listed as inhibitors; actives 12% (n = 420,000); AID 686979; also: nearly all actives have a fitted effect of over 55% in size
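Chicken DT40 Tdp1-/- cells complemented with human TDP1, 400 cells/well, exposed to compounds plus 20 nM camptothecin for at least 48 h at 37 C; viability read as ATP content by CellTiter-Glo luminescence.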
IL-1B inflam inh = blocks inflammasome-driven IL-1 beta release; actives 4.7% (n = 360,000); activity change, % at 57.5 µM; THP-1 LPS/ATP IL-1B secretion, AlphaLISA, 16 h; hits give low values; in the data active = activity change below about -50%; inconclusive = mostly about -30% to -49%
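Secreted IL-1B measured by AlphaLISA bead assay after 16 h compound exposure of THP-1 cells; compounds (final up to 57.5 uM) added 1 h before LPS (250 ng/mL) and ATP (1.25 mM) stimulation; lower signal means less secretion.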
Of the large screens only hits and unclear results are named; the others gave an inactive call. Unless noted, calls follow the shape of the dose curve; as a rule, active = well fitted curve in the direction sought with a large enough effect; inconclusive = small, poorly fitted or top-dose-only effect, or another doubt; inactive = no such curve, though single readings can be large; an effect the other way counts as inactive or inconclusive.

Cc1ccc(/C=C2\SC(=S)N(CCCC(=O)Nc3cccc(C(=O)O)c3)C2=O)cc1	none
Cc1ccc(/C=C2/SC(=S)N(CCCC(=O)Nc3ccc(O)cc3)C2=O)cc1	Chronic BCR inh inconclusive, TDP1 cell noCPT 23.1µM, MCF10A rerep inconclusive, SW480 rerep inconclusive, DT40 TDP1 CPT inconclusive, IL-1B inflam inh -62.3
COc1ccc(Cn2c(CCC(=O)O)nc3cccnc32)cc1	none
CN1CCSc2ccc(C(=O)Nc3ccc(Cl)cc3)cc21	Chronic BCR inh inconclusive, MCF10A rerep inconclusive
COc1ccc(Cn2nnnc2CN(CCCN2CCOCC2)Cc2cc3cc(OC)ccc3[nH]c2=O)cc1	TDP1 cell noCPT inconclusive, DT40 TDP1 CPT inconclusive
O=C(c1ccccc1)c1ccccc1C(=O)c1ccccc1	Chronic BCR inh inconclusive, TDP1 cell noCPT 18µM, SW480 rerep inconclusive, DT40 TDP1 CPT inconclusive
O=C(c1cc(-n2cnnc2)ccc1Cl)N1CCN(c2nc(-c3ccccc3)cs2)CC1	TDP1 cell noCPT 23µM, DT40 TDP1 CPT 16µM, IL-1B inflam inh -90
COc1ccc(S(=O)(=O)Nc2ccccc2C(F)(F)F)cc1	TDP1 cell noCPT inconclusive
c1ccc2nc(N3CCCC3)c(N3CCCCC3)nc2c1	TDP1 cell noCPT inconclusive, MCF10A rerep 20.6µM (no result: Chronic BCR inh)
O=C(Nc1ccc2nc(N3CCOCC3)sc2c1)c1cc2ccccc2o1	TDP1 cell noCPT inconclusive, DT40 TDP1 CPT 23.1µM (no result: Chronic BCR inh, MCF10A rerep, SW480 rerep)
CCOc1cc(C2C(C(=O)Nc3ccccc3)=C(C)Nc3ncnn32)cc(Br)c1O (configuration not stated)	none (no result: Chronic BCR inh, MCF10A rerep, SW480 rerep, IL-1B inflam inh)
Cc1ccc2c(c1)cc1c(=O)n(CC(=O)NC3CCCCC3)nc(C)n12	none (no result: Chronic BCR inh, MCF10A rerep, SW480 rerep, IL-1B inflam inh)
CC(C)Cc1ccc(CN2CCCC(NC(=O)Cn3cnnn3)C2)cc1 (configuration not stated)	MCF10A rerep inconclusive, DT40 TDP1 CPT inconclusive
CCN(CC)S(=O)(=O)c1ccc(O)c(NC(=O)c2cc(-c3cc(OC)c(OC)c(OC)c3)nc3ccccc23)c1	TDP1 cell noCPT 21µM, MCF10A rerep 18µM, SW480 rerep inconclusive, DT40 TDP1 CPT inconclusive
CC(C)C[C@H](NC(=O)c1nc[nH]c1C(=O)NCCNC(=O)OC(C)(C)C)C(=O)CNCCNC(=O)c1[nH]cnc1C(=O)N[C@@H](C)C(=O)OC(C)(C)C	Chronic BCR inh inconclusive, TDP1 cell noCPT inconclusive, MCF10A rerep inconclusive, DT40 TDP1 CPT 23µM
CCOC(=O)CNC(c1ccccc1)c1cc(Br)ccc1NC(C)=O (configuration not stated)	TDP1 cell noCPT inconclusive, SW480 rerep 2.91µM, DT40 TDP1 CPT inconclusive
Cc1nc(NCCc2ccc(F)cc2)c2nnn(Cc3ccccc3)c2n1	Chronic BCR inh inconclusive, MCF10A rerep inconclusive
O=C(c1ccc(Cl)c([N+](=O)[O-])c1)N(c1ccccn1)c1ccccn1	TDP1 cell noCPT inconclusive
COc1cc(/C=C/C(=O)OCC(=O)Nc2ccccc2Sc2ccc(Cl)cc2)ccc1O	Chronic BCR inh inconclusive, TDP1 cell noCPT inconclusive, MCF10A rerep 21µM, DT40 TDP1 CPT inconclusive, IL-1B inflam inh inconclusive
COc1ccc(-c2coc3c(C(=O)Nc4cccc(C(C)=O)c4)cccc23)c(C)c1	TDP1 cell noCPT 21µM, DT40 TDP1 CPT 18µM (no result: Chronic BCR inh, MCF10A rerep, SW480 rerep)
Cc1nc(NC(=O)C(C)(C)C)sc1C(=O)Cn1cc(-c2ccc(C(C)(C)C)cc2)nn1	TDP1 cell noCPT inconclusive, DT40 TDP1 CPT inconclusive (no result: Chronic BCR inh, MCF10A rerep, SW480 rerep)
CC1=CC2=NC(=O)/C(=C\c3cccn3CCOc3ccccc3C)C(=N)N2O1	Chronic BCR inh inconclusive, TDP1 cell noCPT inconclusive, DT40 TDP1 CPT 21µM, IL-1B inflam inh inconclusive
O=C(NCCc1ccccc1)c1sc2ncccc2c1-n1cccc1	TDP1 cell noCPT inconclusive, DT40 TDP1 CPT 26µM (no result: Chronic BCR inh, MCF10A rerep, SW480 rerep, IL-1B inflam inh)
CSc1ncc(C(=O)Nc2cc(C)cc(C)c2)c(-c2ccccc2)n1	TDP1 cell noCPT inconclusive (no result: Chronic BCR inh, MCF10A rerep, SW480 rerep, IL-1B inflam inh)
COc1ccc2cc(C3CC(c4ccco4)=NN3S(=O)(=O)c3ccccc3)c(Cl)nc2c1 (configuration not stated)	TDP1 cell noCPT 15µM, DT40 TDP1 CPT inconclusive, IL-1B inflam inh inconclusive
CCN(CC)C(=O)CC(c1ccccc1)c1ccco1 (configuration not stated)	none
